Compounds with a hit are over-represented: about 2.4% of the library has one in this group of screens.
Wnt bcat act: Wnt/beta-catenin pathway activators, primary screen, cell-based, plate reader, single point; Wnt/beta-catenin reporter cell assay, activator; activation, % at 9.35 µM; 300,000 compounds, 1.2% hits; AID 743398, 2014; in the data active = activation above about 30%, passing the limit was not always enough; inconclusive = no clear call, values can overlap the other calls;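 note: 0% = neutral control wells and 100% = positive control wells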
MITF act: activators of MITF-driven TRPM1 promoter reporter, primary screen, cell-based, SK-MEL-5, luciferase, single point | SK-MEL-5 TRPM1-promoter luciferase, 24 h; % of positive control, neutral wells = 0 | activation, % at 12.5 µM | 300,000 compounds, 0.75% hits | AID 588334, 2011;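 active = mean activation of at least 80% with every replicate also reaching 80%; inconclusive = mean reaches 80% but some replicate falls short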;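 note: 0% = neutral control wells and 100% = parthenolide positive control wells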
NSD2 HMT inh: NSD2 histone methyltransferase inhibitors, primary screen, biochemical, AlphaScreen, single concentration, set 2; inhibition, % at 12.5 µM; AID 743445, 2014; NSD2 peptide methylation, 120 min; Histone-lysine N-methyltransferase NSD2 (Homo sapiens), O96028; 310,000 compounds, 0.54% hits
miR-122 sensor: miR-122 Renilla sensor signal increase in Huh7, primary screen, miR-122 inhibitor project, cell-based, single point, plate reader. 340,000 compounds, 0.3% hits. activation (reporter increase), % at 12.5 µM. AID 602342, 2012. Huh7 miR-122 Renilla luciferase sensor, 48 h; neutral wells = 0, positive control = 100;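 active = mean replicate activation score at least 90 and every replicate individually at or above 90; inconclusive = only one of the two criteria met; inactive = neither criterion met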;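 note: higher luciferase means less miR-122 activity so hits act as miR-122 inhibitors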
DYRK1A inh: rat Dyrk1A kinase inhibitors, primary screen, biochemical, single point, plate reader. inhibition, % at 12.5 µM. ADP-Glo luminescence, NFATc1 peptide. AID 504441, 2011. Dual specificity tyrosine-phosphorylation-regulated kinase 1A (Rattus norvegicus), Q63470. 310,000 compounds, 0.43% hits;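 note: plate controls were vehicle with enzyme for no effect and no enzyme for full effect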
GSIS activator: GLuc luminescence reporter in INS-1E cells, primary screen for activators of glucose-dependent secretion of insulin | INS-1E GLuc reporter insulin secretion, 2-3 h | activation, % at 16.6 µM | 370,000 compounds, 0.61% hits;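 active = lowest replicate activation of at least 40%, so every replicate reaches that level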;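 note: 0% = median of neutral control wells and 100% = median of IBMX positive control wells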
* = called active by the depositor; ? = inconclusive; . = no result given; [ ] = another dose, or the depositor's remark. Cut-off read from the data, not from the text of the source, unless noted: active = inhibition above about 50%; inactive = the rest.

SMILES	Wnt bcat act	MITF act	NSD2 HMT inh	miR-122 sensor	DYRK1A inh	GSIS activator
O=c1[nH]c2ccccc2nc1-c1nnnn1C1CCCC1	-0.4	.	.	.	.	49.3*
O=C(Nc1ccc2[nH]ccc2c1)c1cccs1	12.1	106.0*	.	-3.5	8.8	-5.1
Cc1ccc2c(c1)-c1nc3ccccc3cc1C2=NC1CCCCC1	47.0*	30.9	.	.	12.7	19.0
COc1ccc(S(=O)(=O)/N=C2\C=C(Nc3ccc(O)cc3)C(=O)c3ccccc32)cc1	0.3	-98.6	50.9*	-19.9	32.0	-13.4
CN(c1ccc(C(=O)NCC2CCCO2)cc1)S(C)(=O)=O (centres undefined)	0.7	9.2	-4.6	-0.9	.	-4.1
CCOc1ccc(NC(=O)COc2ccc3c(c2)OCO3)cc1	6.1	8.7	1.0	-1.5	-1.7	-2.3
Cc1ccc(-n2sc3cc(F)ccc3c2=O)c(C)c1	-1.8	.	.	-3.4	.	206.8*
Cn1c(SCC(=O)NC2CCCc3ccccc32)nnc1C1CC1 (centres undefined)	0.9	2.6	-0.2	-1.7	.	81.7*
CC(C)C#Cc1cnc2c(c1)C(=O)N([C@H](C)CO)C[C@H](C)[C@H](CN(C)Cc1cncnc1)O2	.	.	.	-5.3[16.7 µM]	.	2.8
C/C(=N\Nc1ccccn1)c1ccc(N2CCOCC2)cc1	28.6	58.1	6.9	.	5.0	9.0
Cc1ccsc1C(=O)OCC(=O)N1CCc2ccccc2C1	10.5	92.2*	-1.4	-9.8	.	6.2
O=[N+]([O-])c1cc(Cl)ccc1-c1nc(-c2ccccc2)no1	51.1*	46.6	0.1	.	4.4	-12.9
Cc1nn(-c2cccc([N+](=O)[O-])c2)c(N)c1-c1ccccc1	14.9	92.2*	.	-0.4	31.4	2.2
Nc1nc(NCc2ccccc2)nc(NCc2ccccc2)c1[N+](=O)[O-]	0.2	8.6	-0.2	-0.5	11.2	46.2*
O=C(NCC1CCCO1)C(c1cccs1)N(Cc1cccs1)C(=O)Cn1nnc(-c2cccs2)n1 (centres undefined)	-6.8	-6.2	3.4	115.8*	18.1	.
COc1ccccc1NC(=O)N[C@@H]1CC[C@@H](CCn2cc(-c3ccccc3)nn2)O[C@@H]1CO	.	.	.	.	.	-1.0
COc1cccc(CN2C[C@@H]3N[C@H](C2)C3c2ccc(-c3ccncc3)cc2)c1 (some centres undefined)	.	.	.	.	.	6.3
COc1cc(S(=O)(=O)NC2CCCC2)c(OC)cc1Cl	.	4.7	2.1	293.1*	-5.0	4.3
CCOC(=O)c1cnc2c(c(C)nn2C)c1Oc1cc(Cl)cc(Cl)c1	-1.1	-2.9	-1.6	.	.	-8.8
O=C(CSc1ccccn1)Nc1ccc2c(c1)OCO2	28.2	.	-0.7	0.5	.	13.9
CCC(NC(=O)c1cncc(Br)c1)c1ccccc1 (centres undefined)	30.8*	-3.4	-1.2	-1.5	0.8	1.4
Cc1cccc(-c2cc3nc4c(c(N5CCCC(O)C5)n3n2)CCC4)c1 (centres undefined)	2.6	7.9	.	-0.1	.	85.6*
C[C@@H]1CN(C)C(=O)c2cccc(N(C)C)c2O[C@@H]1CN(C)C(=O)OC(C)(C)C	.	.	.	.	.	0.1
Cc1ccc(S(=O)(=O)N[C@H]2C=C[C@@H](CC(=O)NC3CCCCC3)O[C@H]2CO)cc1	.	.	.	.	.	-1.8
Cc1ccc2[nH]c(O)c(N=Nc3ccccc3[N+](=O)[O-])c2c1	-0.4	.	0.9	2.4	6.6	.
CO[C@@H]1CN(C)C(=O)c2ccc(NC(=O)C3CCOCC3)cc2OC[C@@H](C)N(C(=O)c2ccccc2)C[C@@H]1C	.	.	.	.	.	10.0
CSc1ccc2nnc(-c3cccc(F)c3)n2n1	.	0.5	0.7	-0.8	38.5	53.2*
CC(C)CC#Cc1ccc([C@@H]2[C@@H](CO)N3C(=O)CN(C(=O)Nc4ccc(F)cc4)C[C@@H]23)cc1	.	.	.	.	.	-13.3
COc1ccc(NC(=O)c2cccnc2SC)cc1OC	35.2*	14.9	-2.2	1.7	2.3	-1.8
O=C(c1cccs1)N(Cc1cccc(F)c1)C1CCS(=O)(=O)C1 (centres undefined)	1.0	-3.5	-5.1	.	-5.9	45.8*

Assay outcomes from PubChem.
